Source: the supplement of paper PMC7411640
Where a name gives a salt, the structure may show the parent alone.

What follows are molecules tested on MDA-MB-468 (assay: phospho-S6 immunofluorescence (DAPI-normalised), per-plate z-score; higher = higher phospho-S6 signal (less pathway suppression)). Details: co-treatment: lapatinib 1 uM; 24 h.
Procedure: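 GPCR-targeted compound library (MedChemExpress HY-L006) tested on MDA-MB-468 PTEN-null TNBC cells in 384-well plates at 0.1, 1 or 10 uM, combined with vehicle, GDC0941 450 nM or lapatinib 1 uM, for 24 h. Phospho-S6 (S240/244) immunofluorescence normalised to DAPI and expressed as a per-plate z-score; values are the mean of biological triplicates.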

| Structure (SMILES) | phospho-S6 immunofluorescence (z-score) |
| --- | --- |
| C[C@@H](NCCCc1cccc(C(F)(F)F)c1)c1cccc2ccccc12 [Cinacalcet (hydrochloride)] (compound 10 µM) | -11.2 |
| CNc1nc(NCc2ccc(NS(C)(=O)=O)cc2Cl)cc(-c2ccccn2)n1 (compound 10 µM) | -5.07 |
| C[C@H](NC(=O)c1c(C(F)F)nn(C)c1Oc1cccc(C(F)(F)F)c1)c1ccc(C(=O)O)cc1 (compound 10 µM) | 0.46 |
| CC[N+](CC)(CC)CCOc1cccc(OCC[N+](CC)(CC)CC)c1OCC[N+](CC)(CC)CC [Gallamine Triethiodide] (compound 10 µM) | -0.13 |
| CCCN(CCc1cccs1)C1CCc2c(O)cccc2C1 (racemic) [rac-Rotigotine (Hydrochloride)] (compound 10 µM) | 0.67 |
| Cc1ccccc1N1CCN(CCc2nnc3n2CCCC3)CC1 [Dapiprazole (hydrochloride)] (compound 10 µM) | -0.49 |
| CCCCc1oc2ccc(NS(C)(=O)=O)cc2c1C(=O)c1ccc(OCCCN(CCCC)CCCC)cc1 [Dronedarone] (compound 10 µM) | -8.99 |
| CN(C)[C@@H]1CCc2[nH]c3ccc(NC(=O)c4ccc(F)cc4)cc3c2C1 (compound 10 µM) | -1.38 |
| COCCCN1CCC(NC(=O)c2cc(Cl)c(N)c3c2OCC3)CC1 [Prucalopride] (compound 10 µM) | 0 |
| COc1ccccc1OCCNCC(O)COc1cccc2[nH]c3ccccc3c12 (stereo not given) [Carvedilol] (compound 10 µM) | -4.63 |
| C=CCc1ccccc1OCC(O)CNC(C)C (stereo not given) [Alprenolol (hydrochloride)] (compound 10 µM) | -0.09 |
| CCCCCCCCOc1ccccc1C(=O)Nc1ccc(C(=O)OCC[N+](C)(CC)CC)cc1 [Otilonium (bromide)] (compound 10 µM) | 2.8 |
| C[C@H]1C[C@H]2[C@@H]3CCC4=CC(=O)C=C[C@]4(C)[C@@]3(F)[C@@H](O)C[C@]2(C)[C@@]1(O)C(=O)CO [Betamethasone] (compound 10 µM) | 1.5 |
| N=C(N)N/N=C/c1c(Cl)cccc1Cl [Guanabenz (Acetate)] (compound 10 µM) | -0.12 |
| NC[C@H](O)c1ccc(O)c(O)c1 [Norepinephrine (bitartrate monohydrate)] (compound 10 µM) | 1.81 |
| CCNC(=O)[C@@H]1CCCN1C(=O)[C@H](CCCN=C(N)N)NC(=O)[C@H](CC(C)C)NC(=O)[C@@H](C)NC(=O)[C@H](Cc1ccc(O)cc1)NC(=O)[C@H](CO)NC(=O)[C@H](Cc1c[nH]c2ccccc12)NC(=O)[C@H](Cc1cnc[nH]1)NC(=O)[C@@H]1CCC(=O)N1 [Alarelin (Acetate)] (compound 10 µM) | -0.01 |
| CCOc1cc(N)c(Cl)cc1C(=O)NCC1CN(Cc2ccc(F)cc2)CCO1 (stereo not given) [Mosapride (citrate)] (compound 10 µM) | 0.46 |
| O=C(c1ccc(F)cc1)C1CCN(CCn2c(=O)[nH]c3ccccc3c2=O)CC1 [Ketanserin (tartrate)] (compound 10 µM) | -0.54 |
| CCCN[C@H]1CCc2nc(N)sc2C1 [Pramipexole (dihydrochloride)] (compound 10 µM) | 0.31 |
| O=C(O)CC1CCC2(CC1)CCN(c1cc(OC(F)(F)F)ccc1Cl)CC2 (compound 10 µM) | 0.11 |
| C[C@H](NC(=O)C(C)(C)Oc1ccc(C(F)(F)F)cn1)[C@@H](Cc1ccc(Cl)cc1)c1cccc(C#N)c1 [Taranabant] (compound 10 µM) | -2.35 |
| CC(C)(C)NC[C@H](O)COc1nsnc1N1CCOCC1 [(S)-Timolol (Maleate)] (compound 10 µM) | 0.33 |
| Cc1ccc(Sc2ccccc2N2CCNCC2)c(C)c1 [Vortioxetine (hydrobromide)] (compound 10 µM) | -11.4 |
| OCCN1CCN(CCCN2c3ccccc3Sc3ccc(Cl)cc32)CC1 [Perphenazine] (compound 10 µM) | -5.07 |
| Cc1cc(C(C)(C)C)c(O)c(C)c1CC1=NCCN1 [Oxymetazoline (hydrochloride)] (compound 10 µM) | -0.17 |
| c1ccc(NCc2ccc(CNc3ccccn3)cc2)nc1 (compound 10 µM) | -0.48 |
| CCCN(CCc1cccs1)[C@H]1CCc2c(O)cccc2C1 [Rotigotine] (compound 10 µM) | -0.05 |
| COc1ccc(CNC(=O)c2sc3nc(C)cc(C)c3c2N)cc1 (compound 10 µM) | 1.66 |
| CN1CCN(C2=Nc3ccccc3Oc3ccc(Cl)cc32)CC1 [Loxapine] (compound 10 µM) | -0.55 |
| CC(=O)OCC(=O)[C@@]12OC(C)(C)O[C@@H]1C[C@H]1[C@@H]3C[C@H](F)C4=CC(=O)C=C[C@]4(C)[C@@]3(F)[C@@H](O)C[C@@]12C [Fluocinonide] (compound 10 µM) | 0.59 |
